Laboratory results as given in PubChem BioAssay (NCI).
The panel holds about 79,000 compounds, 15% with a hit somewhere; the sample as a whole holds those more often. Rule as the data show it: active = growth inhibition above about 70%; inactive = the rest.

What was measured:
[1] = NCI Yeast Anticancer Drug Screen. Data for the rad50 strain (AID 155);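 also: 0% = growth of vehicle-only cultures of the same strain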; settings: S. cerevisiae rad50 strain growth inhibition; at 50.0 µM; stronger effect = higher value
Outline: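 Vehicle-treated cultures provide the reference for the growth inhibition reported for compound-exposed, repair-deficient yeast.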

[2] = NCI Yeast Anticancer Drug Screen. Data for the mec2-1 strain (AID 157); settings: S. cerevisiae mec2-1 strain, at 50.0 µM, stronger effect = higher value
Outline: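 Readout is yeast growth inhibition, normalised to vehicle-treated controls, in the mec2-1 strain exposed to compound.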

[3] = NCI Yeast Anticancer Drug Screen. Data for the sgs1 mgt1 strain (AID 161);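 also: 0% = growth of cultures given vehicle only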; settings: S. cerevisiae sgs1 mgt1 strain, at 50.0 µM, stronger effect = higher value
Outline: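 Growth of a repair-deficient yeast mutant was monitored after compound treatment and expressed as inhibition relative to vehicle-treated cultures.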

[4] = NCI Yeast Anticancer Drug Screen. Data for the cln2 rad14 strain (AID 165);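 also: 0% = growth equal to vehicle treated cultures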; settings: S. cerevisiae cln2 rad14 strain, at 50.0 µM, stronger effect = higher value
Outline: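 Relative to vehicle controls, growth inhibition of compound-treated cln2 rad14 yeast was recorded.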

[5] = NCI Yeast Anticancer Drug Screen. Data for the bub3 strain (AID 167); settings: S. cerevisiae bub3 mutant strain, at 50.0 µM, stronger effect = higher value
Outline: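 Mutant yeast screening strain plus compound; vehicle-treated cultures serve as the 0% inhibition reference.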

[6] = NCI Yeast Anticancer Drug Screen. Data for the mlh1 rad18 strain (AID 175); settings: S. cerevisiae mlh1 rad18 strain growth inhibition; at 50.0 µM; stronger effect = higher value
Outline: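 Test agents were incubated with a yeast strain of defined genotype (DNA damage repair defect). Inhibition of growth was derived by comparison with vehicle-exposed cultures.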

Measured: growth inhibition

CCC(C)c1cnc(CC(C)C)c(=O)[nH]1 (stereo not drawn)
inactive: [1] 8.9% | [2] -44.2% | [3] 17.2% | [4] 4.85% | [5] -9.6% | [6] 0.85%

COc1ccc(C2CCCCCC2OC(=O)c2ccc([N+](=O)[O-])cc2)c(OC)c1OC (stereo not drawn)
inactive: [1] 16% | [2] 11.5% | [3] -2.45% | [4] 42.9% | [5] 2.6% | [6] 1.7%

CN(C)c1ccc(/C=C(/NC(=O)c2ccccc2)C(N)=O)cc1
inactive: [1] 13.9% | [2] 4.55% | [3] 8.95% | [4] 8.1% | [5] 7.6% | [6] 5.1%
